# A number with no mark means an inactive call. Calls come from the whole dose curve; as a rule, active = well fitted curve in the direction sought with a large enough effect in the repeat runs; inconclusive = weak or mixed curves; inactive = flat fitted curve, though single readings scatter.
# Test: qHTS assay to test for compound auto fluorescence at 460 nm (blue) in HepG2 cell free culture (AID 720685)
# Details: Cell-free culture medium, blue autofluorescence 405/460 nm; series mostly up to 91.3 µM; fluorescence, % of fluorescent control: at the top concentration
# Method in brief: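 Compound (23 nL) or DMSO pinned into cell-free MEM with 10% FBS; blue fluorescence read at 405/460 nm excitation/emission, expressed as auto-fluorescence equivalency to triamterene.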
# % is set by controls: 0 for no effect and ±100 for the full control effect.
row,SMILES,"fluorescence, % of fluorescent control"
1,CC(=O)OC(C)(C)C,0.104%
2,CC(C)(O)c1ccccc1,-0.0061%
3,OCC(CO)(CO)COCC(CO)(CO)CO,-0.0182%
4,C[C@H](O)C(=O)Nc1c(I)c(C(=O)NC(CO)CO)c(I)c(C(=O)NC(CO)CO)c1I,-0.0806% [at 18.6 µM]
5,CSc1ccc(C=O)cc1,-0.155%
6,NCC[C@H](O)C(=O)N[C@@H]1C[C@H](N)[C@@H](O[C@H]2O[C@H](CN)[C@@H](O)[C@H](O)[C@H]2O)[C@H](O)[C@H]1O[C@H]1O[C@H](CO)[C@@H](O)[C@H](N)[C@H]1O,-0.0075% [at 46 µM]
7,CCN1CCN(c2cc3c(cc2F)c(=O)c(C(=O)O)cn3C2CC2)CC1,0.0053% [at 46 µM]
8,CCCCCCCCCCCCCCC,-0.0669%
9,C/C=C1\C(=O)C[C@H]2[C@@H]3CCC4=CC(=O)CC[C@]4(C)[C@H]3CC[C@]12C,-0.144% [at 46 µM]
10,c1cc(CN2CCCCC2)cc(OCCCNc2nc3ccccc3s2)c1,-0.0339% [at 46 µM]
11,CC(C)(C)N(CCO)CCO,0.0142% [at 95.7 µM]
12,COc1cc(C)cc(O)c1,-0.0348%
13,COc1ccc(NC(C)=O)cc1,-0.0361% [at 95.7 µM]
14,CC(=O)c1ccc(C)cc1,-0.0251%
15,COC(C(=O)O)c1ccccc1 (configuration not stated),0.221%
16,COc1ccc(COC=O)cc1,-0.0458%
17,CCCCC=O,0.074%
18,C#CC(O)CCCCC (configuration not stated),0.0007%
19,COc1cc(CCC(C)=O)ccc1O,-0.0764%
20,NC(N)=NS(=O)(=O)c1ccc(N)cc1,-0.0031% [at 18.6 µM]
21,NC(=O)c1ncn([C@@H]2O[C@H](CO)[C@@H](O)[C@H]2O)c1O,-0.0595% [at 46 µM]
22,NC(=S)Nc1cccc2ccccc12,0.0279% [at 3.72 µM]

# From PubChem BioAssay (Tox21)
